# Results published in the supplement of paper PMC6555819.
# Test system: VDR:RXRa (NR concentration 270 nM, RXRa partner concentration 90 nM)
# Assay: PBM binding z-score (relative to random genomic background probes); higher = stronger binding; sequences stand for … in GC…GCGATTGACAGCGTAGAATGAAGG
# Procedure: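 Protein-binding microarray (Agilent 4x180K custom design, double-stranded 60-nt probes: 5' GC cap, 34-nt variable region, 24-nt constant primer region; full probe sequence given). Purified or IVT nuclear receptor:RXRα heterodimers (3:1 NR:RXRα, mostly 270:90 nM) or homodimers were incubated for 1 h in PBS with 2% milk and no ligand, then detected with Alexa488 antibodies. Fluorescence from o1-orientation probes (~5 replicates averaged) was converted to z-scores against 500 random hg19 background probes. Variable regions are seed direct-repeat (DR0–DR5) sites, all their single-nucleotide variants and half-site ablations.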
row,Sequence,PBM binding z-score
1,CCTTACGGGTCAAGGTTAAAGCACGGGTGGTACG,3.5
2,CCTACTGGGCCACGAAAGGTCATGGATTCAGTGA,4.1
3,ATCTCTAGATAAAAGTTCAGTGAATCCCGAGGAT,0.828
4,CCTAGCAGGCCAGTCTGGGTCACTCAAGGCTTGA,0.512
5,ATCTCTCGGTAAGACTCAGTTCAGTGAAGAACGC,0.848
6,GCTGCTAGGACAGGTTGGTCAGCTAACGGGTACG,-0.674
7,AGTCAAAGTTCAGGACGAGGTAAGGTAAAGCACG,2.4
8,ATACCAAGGTGATCGTGAGGTCCTTGATACTAAC,0.32
9,CCTATTAGTTGACCATAAGGGCAACCTAAGCTCG,0.839
10,ACTGGGAGGACAAAGGTCAGAGCTACGCCAGTGA,3.73
11,TCGAGTAGGATAGTCGGGGCATTCAGCCAACATA,-0.319
12,TCTTGTAGATCAACAGAAGGTTAAGAAAGATCGA,0.765
13,CCGACTAGGGCAGAAAGGTTACCATACCATCCGG,1.13
14,CGAACGAGGGAATGAGTTGATAGCAAATGCCGAT,-0.28
15,CCGAGTAGGTTATGGGGGATTCAGGCAACGGTGA,1.45
16,TCATATAGGTAAAAGGTGAAAGTAGGTGTGGTAA,1.93
17,CGAACTAGGTTATCCAGGACAGTGAATACATTGA,1.57
18,GGAACGAGGGCAAAGTTGATAGTATCTGTCGACG,1.21
19,TAGCCTGGGTCATTGGGCCAGTATAGTACGCATC,1.97
20,AGAATGAGGTTACCAAAGATCAGGGGAACGCTTG,1.49

row,Sequence,PBM binding z-score
1,ACTAGTTGGTCAACTGAGGTCACACACAATTCGG,5.33
2,CGTTCAAGGTCAGAGAGGTCAGTGAATGCCGAGT,7.5
3,GATACAGGGCCAAGGCCAGAGTACGCGTATTGAT,-0.59
4,ACAGACAGGTGATGAAGGCAACTCAGGCTATCAT,-0.257
5,ATCACTAGGTAAAAGTTCAGTGAATCCCGAGGAT,1.34
6,TGACCAAGGTGAAAGGTCGTTGATGCACGCCTTG,2.96
7,ACTATTACTTGAGACGAGGGCAACCGATAGGTTG,0.736
8,GCTAGTAGTTGAAAGGGCAACCGAATGATTCTCG,0.183
9,TCATATAGGTAAAGGTGAAAATCGAACGATATGA,0.688
10,GCGACTAGGGCATCAGCAGGTTACCATAACTTAA,-0.295
11,TCTATTAGTTGAGGGGCAACCGACGAGTCCGTTT,0.965
12,CAAACTAGGTCAGAGGTCAAAGTCGAGCCAACCA,6.04
13,TGAATGAGGTCATAAGATCAGGGAACGTTGCAAA,4.71
14,CCTATTAGTTGACCATAAGGGCAACCGTAGCTCG,0.674
15,CAAACTAGGTCACTGAGGTCAAAGTCCGTGCGTA,7.99
16,CCGACTGGGGCATAAGGGTACCATAAGCCAGCCC,-0.316
17,AGAATGAGGTTAATATCAGGGAAACAGAATACAT,1.04
18,ATCTCTAGGTAACCAAGTTCAGTGACTGCCGAAC,4.15
19,CGTCCAAAGTCAGCAGGTCAGTGAAAGCGACGTG,0.372
20,CCTACTGGGCCATCAAGTCATTGATATCAACGTT,-0.0971
